In the library only some 6.3% were active in any assay of this set; here they are far more common.
TGFb SMAD3 inh: qHTS for Inhibitors of TGF-b; Potency, µM (doses to about 46.1 µM), inactives show top-dose activity, negative = inhibition, usual class: inhibitors; AID 588855, 2011; HepG2 CAGA-GFP TGF-b/SMAD3 reporter, GFP fluorescence, 18 h; TGF-beta stimulated, 500 pg/mL final; actives 1.2% (n = 410,000); note: % is set by controls: 0 for no effect and ±100 for the full control effect; nearly all actives have a fitted effect of over 65% in size
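TGF-beta reporter screen: HEPG2 CAGA-GFP, 1% FBS, 500 pg/mL TGF-beta final, 18 h; per-cell GFP summed per well; curves fitted and categorized by class.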
S2 tox: Viability Counterscreen for Primary qHTS for Inhibitors of ATXN expression. S2 cells (HEK-293 line with an ATXN2-luciferase reporter) viability, CellTiter-Fluor protease fluorescence, 24 h. Potency, µM (highest dose often 56.7 µM), usual class: cytotoxic. actives 0.49% (n = 400,000); note: nearly all actives have a fitted effect of over 40% in size
ATXN2 expr inh: Primary qHTS for Inhibitors of ATXN expression | HEK-293 ATXN2-luciferase reporter, luminescence, 24 h | Potency, µM (doses to about 57 µM), for inactives: at the highest dose activity change, negative = inhibition, hits mostly inhibitors | actives 0.72% (n = 360,000); note: % is set by controls: 0 for no effect and ±100 for the full control effect; nearly all actives have a fitted effect of over 55% in size
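ATXN2-luciferase reporter cells (luciferase flanked by upstream and downstream ATXN2 gene portions) were treated 24 h at 37 °C with compounds at up to 57 uM. SteadyGlo luminescence gave expression; GF-AFC fluorescence gave viability.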
VP16 counter: VP16 counterscreen qHTS for inhibitors of ROR gamma transcriptional activity | actives 3.5% (n = 310,000) | Potency, µM (top dose mostly 53.6 µM), for inactives: top-dose activity, negative = inhibition, actives largely listed as inhibitors | AID 2546, 2010 | Drosophila S2 Gal4-VP16 UAS-luciferase, luminescence, 20 h;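 note: Gal4-VP16 expression switched on by copper sulfate through the metallothionein promoter; % is set by controls: 0 for no effect and ±100 for the full control effect; nearly all actives have a fitted effect of over 50% in size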
HepG2 viability: qHTS for Inhibitors of TGF-b: Cytotox Counterscreen; Potency, µM (top dose mostly 46.1 µM), for inactives: top-dose activity change, negative = cytotoxicity, most hits filed as cytotoxic; actives 0.76% (n = 410,000); AID 588856, 2011; HepG2 CAGA-GFP viability, ATP luminescence, 18 h
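CellTiter-Glo luminescence gave cytotoxicity after 18 hours at 37 degrees C. The cells were HepG2 CAGA-GFP in 1% FBS DMEM, stimulated with 500 pg/mL TGF-beta after compound addition. %Activity was normalised to no-cell wells (complete cell-killing) and DMSO (no toxicity), and curves were fitted and classified.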
RORg inh: qHTS for inhibitors of ROR gamma transcriptional activity. actives 5.4% (n = 310,000). AID 2551, 2010. Potency, µM (highest dose often 53.6 µM), without a hit: top-dose activity change, negative = inhibition, actives largely listed as inhibitors. Drosophila S2 Gal4-RORgamma UAS-luciferase reporter, 20 h; note: % is set by controls: 0 for no effect and ±100 for the full control effect; nearly all actives have a fitted effect of over 60% in size
Target sequence (P51450 whole entry, looked up, the tested form may be a part): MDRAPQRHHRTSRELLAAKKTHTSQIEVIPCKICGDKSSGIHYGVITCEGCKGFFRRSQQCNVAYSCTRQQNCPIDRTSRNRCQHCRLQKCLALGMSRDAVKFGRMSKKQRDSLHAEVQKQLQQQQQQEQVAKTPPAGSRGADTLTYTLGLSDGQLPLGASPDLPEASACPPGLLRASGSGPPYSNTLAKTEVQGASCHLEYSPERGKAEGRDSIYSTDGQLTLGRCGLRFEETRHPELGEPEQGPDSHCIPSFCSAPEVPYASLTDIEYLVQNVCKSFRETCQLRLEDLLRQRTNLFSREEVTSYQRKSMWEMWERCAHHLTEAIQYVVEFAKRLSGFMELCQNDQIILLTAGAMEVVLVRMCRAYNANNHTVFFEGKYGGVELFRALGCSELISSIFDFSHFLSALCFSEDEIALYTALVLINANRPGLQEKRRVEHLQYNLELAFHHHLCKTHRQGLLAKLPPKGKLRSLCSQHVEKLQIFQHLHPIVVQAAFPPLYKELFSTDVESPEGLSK
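Drosophila Schneider cells stably carrying a metallothionein-driven Gal4 DBD–ROR gamma fusion and a UAS-Photinus luciferase reporter were exposed to compound for 1 hr, then induced with copper sulfate (700 uM final) for 20 hr at ambient temperature before luminescence reading.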
An asterisk follows results filed as active; i = inactive; ? = inconclusive; / = not tested or not shown; [ ] = another dose, or the depositor's remark. Calls come from the whole dose curve; as a rule, active = well fitted curve in the direction sought with a large enough effect; inconclusive = small, poorly fitted or top-dose-only effect, or another doubt; inactive = no such curve, though single readings can be large; an effect the other way counts as inactive or inconclusive. Potency is the fitted concentration of half-maximal effect.

SMILES	TGFb SMAD3 inh	S2 tox	ATXN2 expr inh	VP16 counter	HepG2 viability	RORg inh
COc1ccc(/C=N\NC(=O)c2ccccc2)cc1COc1ccc(F)cc1	-0.4%	i	11.2%	11.2µM*	-8.7%	17.8µM*
CC(C)(C)NC(=S)NCC1CC1	-1.5%	i	/	?	-4.5%	7.08µM*
CCOC(=O)c1ccc(NC(=S)N2CCSC2c2c(F)cc(F)cc2F)cc1 (centres undefined)	?	i	-10.7%	?	-25.7%	12.6µM*
C/C(CC(=O)Nc1ccc(N(C)C)cc1)=N\NC(=O)c1ccc(F)cc1	-7.4%	i	2.1%	?	-11.4%	1.78µM*
Cn1nc(-c2ccc(Cl)cc2)c2cc(C(=O)N3CCN(c4ccccn4)CC3)sc21	-2.0%	i	-10.3%	12.6µM*	-15.7%	17.7%
COc1ccc(-n2c(-c3ccccc3)nnc2-c2ccc(Cl)cc2)cc1	5.5%	i	-2.3%	-11.8%	-1.9%	9.3%
O=C(Nc1cc(F)ccc1F)N1CCN(c2ccnc3cc(Cl)ccc23)CC1	2.8%	?	?	12.6µM*	-9.4%	53.0%
O=C(Nc1ccccn1)c1csc2c1CCCC2	-18.6%	i	56.7%	?	-15.3%	-26.2%
O=C(/C=C/c1ccc(S(=O)(=O)N2CCOCC2)cc1)Nc1cc(F)ccc1F	4.8%	i	1.1%	/	12.0%	/
O=C(O)c1ccc(Nc2ccc([N+](=O)[O-])c3nonc23)cc1	2.6%	?	-3.5%	-9.1%	-2.4%	-1.5%
CCc1ccc(NC(=O)c2ccc(CNS(=O)(=O)c3ccc4c(c3)C(C)(C)C(=O)N4C)cc2)cc1	-31.4%	/	/	/	-27.5%	/
CCc1nc(N2CCN(Cc3ccc4c(c3)OCO4)CC2)c2oc3ccccc3c2n1	?	/	/	-29.3%	-20.3%	12.6µM*
Cc1cccn2cc(COc3ccc(-c4ccccc4)cc3)nc12	-0.1%	i	81.0%	?	-34.1%	12.6µM*
CNC(=O)NC(=O)C(C)OC(=O)CCCc1nc2ccccc2s1 (centres undefined)	-6.0%	i	?	-22.8%	-4.6%	-33.6%
CCOc1ccccc1NC(=S)NNS(=O)(=O)c1c(C)cc(C)cc1C	-0.6%	i	0.0%	14.1µM*	7.2%	10µM*
COC(=O)N1C(=O)[C@](CC(C)C)(c2ccccc2)N1C(=O)OC	8.91µM*	?	1.5%	-5.7%	-61.2%	-13.8%
Cn1c(Cl)nc2ccccc21	28.1%	i	9.6%	1.5%	0.6%	-14.4%
COc1cnc(-c2ccccn2)nc1Sc1ccc(C)cc1	-17.4%	?	?	10µM*	-30.5%	1.12µM*
CCc1ccc(C(O)(CNCc2ccccc2)c2ccccc2)cc1 (centres undefined)	?	i	/	12.6µM*	-48.1%	-19.4%
O=C(c1ccc2c(c1)CCCC2)N1CCN(c2nc3ccc(F)cc3s2)CC1	?	/	/	/	-14.3%	/
O=C(O)C(=O)Nc1cccc(C2=NN=N[N]2)c1	/	i	-4.9%	/	/	/
O=C(Nc1ccc2nc3n(c(=O)c2c1)CCCC3)c1cc([N+](=O)[O-])ccc1F	?	/	25.1µM*	-96.6%	-59.9%	5.3%[10 µM]
CCNC(=O)C1(C)CCN(C(=O)c2cccc(C#N)c2)C1 (centres undefined)	2.7%	i	0.1%	/	3.9%	/
O=C(NCCC1=CCCCC1)c1ccc2c(c1)N(Cc1cccc(Cl)c1)C(=O)c1ccccc1S2(=O)=O	-0.5%	/	/	/	-10.2%	/
CC(C)C[C@H](NC(=O)CNC(=O)c1cc(Cl)ccc1Cl)B(O)O	/	/	0.306µM*	/	/	/
SMILES	TGFb SMAD3 inh	S2 tox	ATXN2 expr inh	VP16 counter	HepG2 viability	RORg inh
O=C(NCCCCc1ccccc1)c1ccc(F)cc1	0.7%	i	26.7%	/	4.3%	/
O=C(Oc1cccc2cccnc12)c1ccco1	12.6µM*	i	-7.1%	3.98µM*	-52.9%	1.58µM*
O=C(/C=C/c1ccc(S(=O)(=O)N2CCOCC2)cc1)NC(=S)Nc1ccc(Cl)cc1Cl	-4.9%	i	-15.5%[11.3 µM]	11.6%	-6.0%	11.2µM*
CCC(C)NC(=O)CSc1nnc(-c2cc(OC)c(OC)c(OC)c2)c(-c2cc(OC)c(OC)c(OC)c2)n1 (centres undefined)	48.1%	i	4.7%	?	9.5%	2.82µM*
COc1ccc(F)cc1-c1cc(C(=O)N2CCc3ccccc3C2)[nH]n1	-26.6%	i	2.0%	/	-29.7%	/
COc1cc(NCCCC(C)N)c2ncccc2c1 (centres undefined)	-27.2%	i	14.8%	?	-32.5%	2.24µM*
CCNC(=S)N/N=C(\C)c1cccc(OC)c1	-8.7%	i	-2.6%	-25.1%	1.8%	2.51µM*
COc1cnc(-c2ccccn2)nc1NC(C)C	-22.4%	?	?	-10.1%	-7.7%	?
COc1ccc(Nc2c(-c3cccc(OC)c3)nc3nc(C)cc(C)n23)cc1	/	i	12.9%	/	/	/
COc1cccc(CNC(=O)c2c(OC)cc(=O)n3c2CCN(C(=O)c2ccoc2C)CC3)c1	/	i	/	/	/	/
C=CCn1c(SCC(=O)NNC(=O)Nc2ccc(C)cc2)nnc1-c1ccccc1	4.2%	i	/	4.3%	-2.2%	13.5%
Nc1c(C(=O)N2CCOCC2)sc2nc3c(cc12)CCCC3	3.8%	i	3.16µM*	?	-15.7%	10µM*
CCOC(=O)C1=C(N)c2ccccc2CC1C1CCCC1 (centres undefined)	12.6µM*	i	/	-9.6%	-116.3%	-6.1%
CCCCNc1ccc(/C=C2\C=Cc3ccccc32)cc1	-27.7%	/	/	/	-28.0%	/
O=C(Oc1c(Cl)cc(Cl)c2cccnc12)N1CCOCC1	-17.0%	i	-7.7%	16.1%	-12.9%	-38.5%
CCOc1ccc(Nc2nc(N)c(C(=O)c3ccccc3Cl)s2)cc1	3.55µM*	/	/	/	-45.6%	/
COc1ccc(-c2nnc(SCC(=O)NCCc3ccc(OC)c(OC)c3)nc2-c2ccc(OC)cc2)cc1	?	?	-14.6%	/	-23.0%	/
CCOc1ccc(-c2c(C)nn3c(C)c(C(=O)NCc4cccc(OC)c4)cnc23)cc1OCC	?	i	-12.1%	/	-17.1%	/
S=C1Nc2ccccc2Sc2ccc(Cl)cc21	-2.7%	?	-13.1%	2.82µM*	-23.9%	1.78µM*

From PubChem
